The list is not random: actives were taken first. Their share in the collection is about 10%.
BAZ2B inh: blocks human BAZ2B; Q9UIF8; AlphaScreen BAZ2B-H3K14Ac peptide displacement; Potency, µM (titrated, usually from 114 µM), actives largely listed as inhibitors; hit rate 4.4% among 360,000; AID 504333; note: nearly all actives have a fitted effect of over 60% in size
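AlphaScreen displacement of biotin-H3(5-23)K14Ac peptide (50 nM final) from BAZ2B (50 nM final) in PBS pH 7.4, 0.01% Tween-20; complex preformed 30 min RT, then compounds (top 110 uM) 30 min RT, beads 20 min dark.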
HP1b binding inh: HP1-beta chromodomain-methylated histone interaction inhibition | P83916 | AlphaScreen HP1-beta / biotin-H3K9me3 peptide binding | Potency, µM (titrated, usually from 114 µM), usual class: inhibitors | hit rate 0.56% among 390,000 | AID 540317; note: nearly all actives have a fitted effect of over 70% in size
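AlphaScreen: HP1-beta (50 nM) preformed 30 min with biotin-H3(1-18)K9me3 peptide (50 nM) in PBS pH 7.4, 0.01% Tween-20. Compound added for 30 min at RT, then streptavidin donor/nickel chelate acceptor beads (10 ug/mL) for 30 min.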
G9a block: inhibitors of human histone lysine methyltransferase G9a; Potency, µM (top dose mostly 102 µM), hits mostly inhibitors; G9a H3K9 monomethylation, AlphaScreen, 2 h; hit rate 8.8% among 350,000; Q96KQ7; note: nearly all actives have a fitted effect of over 75% in size
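AlphaScreen detection with an anti-monomethyl H3K9 antibody quantified product after a 2 h room-temperature reaction containing 500 nM biotinylated H3K9 peptide, 20 µM SAM and 20 nM enzyme, which had been preincubated 15 min with compound.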
Six1-Eya2 inh: blocks human Six1 binding to Eya2 | AlphaScreen GST-Six1/His-Eya2 binding, biochemical; hits give low values | hit rate 0.56% among 360,000 | AID 651725 | activity change, % (test concentration not listed); in the data active = activity change below about -65%; inconclusive = mostly about -30% to -63%
Target sequence (O00167 whole entry, looked up): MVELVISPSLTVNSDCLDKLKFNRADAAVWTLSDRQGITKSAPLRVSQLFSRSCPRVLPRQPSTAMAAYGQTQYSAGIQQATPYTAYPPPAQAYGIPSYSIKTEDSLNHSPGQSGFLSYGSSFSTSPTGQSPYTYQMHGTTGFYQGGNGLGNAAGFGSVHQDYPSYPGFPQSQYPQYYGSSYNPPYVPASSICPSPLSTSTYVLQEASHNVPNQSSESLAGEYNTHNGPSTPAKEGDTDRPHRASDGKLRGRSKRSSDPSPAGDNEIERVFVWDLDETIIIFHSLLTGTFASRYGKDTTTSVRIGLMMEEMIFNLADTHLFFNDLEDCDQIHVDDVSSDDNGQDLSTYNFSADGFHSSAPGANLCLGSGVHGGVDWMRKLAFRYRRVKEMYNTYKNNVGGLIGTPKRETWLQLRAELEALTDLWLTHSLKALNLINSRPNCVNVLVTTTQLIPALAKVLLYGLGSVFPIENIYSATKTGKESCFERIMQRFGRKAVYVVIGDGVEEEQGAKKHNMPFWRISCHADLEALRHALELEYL
Target sequence (Q15475 whole entry, looked up): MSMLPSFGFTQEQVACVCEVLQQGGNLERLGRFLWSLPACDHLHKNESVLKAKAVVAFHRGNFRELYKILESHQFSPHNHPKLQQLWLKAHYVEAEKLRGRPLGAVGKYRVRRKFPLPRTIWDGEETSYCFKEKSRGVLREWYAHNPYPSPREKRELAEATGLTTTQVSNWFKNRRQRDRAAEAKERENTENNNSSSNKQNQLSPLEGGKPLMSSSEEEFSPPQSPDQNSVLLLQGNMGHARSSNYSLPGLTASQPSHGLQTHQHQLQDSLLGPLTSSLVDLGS
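GST-Six1 + His-Eya2 (5X stock: 250/500 nM); Tris pH 8.0, 300 mM NaCl, 0.05% BSA, 0.02% Tween 20; GSH donor/Ni acceptor beads; 1 h 37 °C dark; AlphaScreen readout.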
CtBP-E1A inh: CtBP/E1A binding inhibition; AlphaScreen GST-E1A/His-CtBP binding, 1536-well; hits give low values; activity change, % (test concentration not listed); hit rate 0.49% among 340,000; AID 651724; in the data active = activity change below about -65%; inconclusive = mostly about -30% to -63%
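Homogeneous bead-based format: GST-tagged E1A captured on glutathione donor beads, His-tagged CtBP on nickel acceptor beads; compounds precede bead addition by 2 h at 37 °C.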
JMJD2A Tudor: blocks the human JMJD2A Tudor domain; AlphaScreen JMJD2A-Tudor / H3K4me3 peptide binding; Potency, µM (top dose mostly 114 µM), hits mostly inhibitors; O75164; hit rate 4.4% among 390,000; note: nearly all actives have a fitted effect of over 50% in size
Hits are given with their value; 0 = inactive; ? = inconclusive; - = not tested or not shown; [ ] = another dose, or the depositor's remark. Unless noted, calls come from the whole dose curve; as a rule, active = well fitted inhibition curve with a large enough effect; inconclusive = small, poorly fitted or top-dose-only effect; inactive = no such curve, though single readings can be large or run the other way.

SMILES	BAZ2B inh	HP1b binding inh	G9a block	Six1-Eya2 inh	CtBP-E1A inh	JMJD2A Tudor
COc1ccc(NC(=O)c2cnn(-c3ccccc3)c2C)cc1OC	0	0	0	0	0	0
COc1ccc(S(=O)(=O)Oc2ccccc2C(=S)N2CCOCC2)cc1	0	-	25µM	-	-	-
CC(C)N1CCc2c(sc(NC(=O)CCS(=O)(=O)c3ccccc3)c2C#N)C1	0	0	?	0	0	0
O=C(NNC(=O)c1cc(O)c(O)c(O)c1)NC1CCCCC1	56µM	0	1.6µM	0	0	10µM
COc1ccc2sc(N(Cc3cccnc3)C(=O)c3cccs3)nc2c1	0	0	0	-	-	0
CCCS(=O)(=O)c1nc(S(=O)(=O)c2ccc(C)cc2)c(N2CCCC2)s1	0	0	0[12.7 µM]	0	0	0
CCOC(=O)c1c(C)[nH]c(C)c1C(=O)Cn1nnc(-c2ccccc2C)n1	0	0	0	0	0	?
COc1ccc(CN2C(=O)c3ccccc3C2c2nnnn2C(C)C)cc1 (stereo not given)	-	-	-	0	0	-
Cc1ccc(OCCSc2nc3ccccc3n2CC(=O)N2CCOCC2)c(C)c1	?	0	0	-	-	0
O=C(c1ccccc1)N1CCOC(O)(c2ccccc2)C1c1ccccc1 (stereo not given)	-	0	-	0	0	0
COc1ccc(NC(=O)CSc2c(C)nn(-c3nnc(C)c(=O)[nH]3)c2C)cc1	31.6µM	0	12.6µM	?	0	39.8µM
Cc1nc([N+](=O)[O-])c(Sc2nc3ccccc3n2C)n1Cc1ccccc1	0	0	?	0	0	0
Cc1ccc(NC(=O)C2CC2c2ccccc2)c([N+](=O)[O-])c1 (stereo not given)	?	0	40µM	?	0	?
c1ccc(-c2nn3c(-c4ccco4)nnc3s2)nc1	0	0	40µM	?	0	0
CCOc1ccc(NC(=O)C2CCC(CNc3c(N4CCC(C)CC4)c(=O)c3=O)CC2)cc1 (stereo not given)	0	0	0	0	0	0
O=C(O)c1ccccc1-c1ccccc1C(=O)NNc1ccccc1	0	0	8.91µM	0	0	0
COc1ccc(-c2csc(NC(=O)c3ccccc3F)c2C(=O)O)cc1	0	0	0	0	?	0
Oc1ccc2oc3c(c2c1C=NCc1ccncc1)CCCC3	0	0	71µM	0	0	0
N#CC1=C(SCC(N)=O)NC2=C(C(=O)c3ccccc32)C1c1ccc(Cl)cc1 (stereo not given)	0	0	50µM	0	0	0
Cc1cc(C)c2c(n1)sc1c(=O)n(-c3cc(Cl)ccc3C)nnc12	0	0	0	-	-	0
Cc1cc(NCCN2CCOCC2)c2ccc3ccccc3c2n1	0	0	0[12.7 µM]	0	0	0
COc1cccc(N2CCN(C(=O)c3ccc4nc(N5CCCCC5)sc4c3)CC2)c1	0	0	40µM	0	0	?
CCn1c(CNS(=O)(=O)c2ccc(Br)cc2)n[nH]c1=S	0	0	35µM	0	0	22µM
CC1(C(=O)N2CCCCC2)CCN1C(=O)c1ccccc1CCc1ccccc1 (stereo not given)	-	-	-	0	0	-
COc1cc(OC)c(OC)cc1CN1CCc2nc(N3CCN(C)CC3)ncc2C1	?	0	0[12.7 µM]	-	-	?
SMILES	BAZ2B inh	HP1b binding inh	G9a block	Six1-Eya2 inh	CtBP-E1A inh	JMJD2A Tudor
COc1ccc(N2CCN(c3nccs3)CC2)cc1	0	0	50.1µM	0	0	?
CC(=O)c1c(C)c(C)c2n1CCn1c(C)ccc1-2	?	0	6.31µM	0	-	?
Cc1ccc(NC(=O)CN2C(=O)NC3(CCCCCCC3)C2=O)cc1C	0	0	1.26µM	0	0	0
Nc1nc(-c2ccccc2)cn1/N=C/c1ccccc1	0	?	50µM	0	0	0
Cc1ccc(-c2nn(-c3cccc(F)c3)cc2CN(Cc2nccn2C)C(C)C)o1	?	?	10µM	0	0	?
c1ccc(CCc2nn3c(C4COc5ccccc5O4)nnc3s2)cc1 (stereo not given)	0	?	3.55µM	0	0	?
Clc1ccccc1Cn1nnc2c(N3CCCC3)ncnc21	0	0	0	0	0	0
CC(C)Oc1ccc(Cn2c(-c3ccco3)n[nH]c2=S)cc1	0	0	0.71µM	0	0	40µM
Cc1cccc(-c2nc3cc(NC(=O)COc4ccccc4F)ccc3o2)c1	0	0	0	-	-	0
Cc1cc(-c2nc(C)c(C(=O)NNS(=O)(=O)c3ccc(Cl)cc3Cl)s2)no1	0	0	39.8µM	0	0	?
O=C(CSc1oc(-c2ccco2)nc1S(=O)(=O)c1ccc(Cl)cc1)Nc1ccc(F)cc1	0	0	?	-	-	0
Cc1ccc2[nH]c3c(=S)nc[nH]c3c2c1	0	0	1.78µM	0	0	?
CN(C)CCCN(C(=O)CCc1ccccc1)c1nc2ccc(F)cc2s1	0	0	?	0	0	0
CCC(C)(C)NC(=O)C(c1cccnc1)N(CCOC)C(=O)Cn1nnc2ccccc21 (stereo not given)	0	0	0	0	0	0
N#C/C(=C\c1ccc(O)c(O)c1)C(=O)N1CCc2ccccc21	8.9µM	?	6.3µM	0	0	16µM
Cc1cc2c(cc1S(=O)(=O)Nc1cccc(C#N)c1)OCC(=O)N2	0	0	0	-	-	0
COc1ccc(-c2nc(C#N)c(N3CCCCC3)o2)cc1	28µM	56µM	0[2.33 µM]	0	0	?
O=C(CCBr)Nc1cccc2cccnc12	-	0	-	-	-	79µM
CC(=O)OC(C[N+]1(C)CCCCCC1)c1ccccc1 (stereo not given)	0	0	0	0	-	0
OC[C@H](O)[C@H](O)[C@@H](O)[C@@H](O)[C@@H]1SC(c2ccccc2)=NN1c1ccccc1	0	0	11µM	0	0	?
CC(C)C(C(=O)NCc1ccccc1)N1CCN(C(=O)C2CCCO2)CC1 (stereo not given)	-	-	-	0	0	-
S=c1[nH]nc(-c2ccc(Cl)cc2)n1-c1ccc(Cl)cc1	?	0	8.91µM	0	0	0
COCCn1c(SCC(=O)NC(=O)NC(C)(C)C)nc2ccccc21	0	0	0	0	0	0
Cc1ccc(S(=O)(=O)Nc2c(C)nc3nc(C)[nH]n3c2=O)cc1	0	0	79µM	0	0	?

Assay outcomes (PubChem)
